The text below walks through data of PubChem BioAssay (Tox21).

Values without a mark were called inactive. Results filed as inconclusive are left out. Active and inactive are the calls of the source. Unless noted, calls come from the whole dose curve; as a rule, active = well fitted curve in the direction sought with a large enough effect in the repeat runs; inconclusive = weak or mixed curves; inactive = no such curve, though single readings can be large; an effect the other way counts as inactive or inconclusive.

The nature of assay [1]: qHTS assay to identify small molecule agonists of the sonic hedgehog signaling (Shh) pathway - cell viability counter screen (AID 1259366). Note: nearly all actives have a fitted effect of over 50% in size. In short, it runs like this:
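In quantitative high-throughput format, 3T3 Gli1-Luc cells were exposed to compounds for 24hr and multiplexed for viability using CellTiter-Fluor, incubated 1hr at 37C before the fluorescence read.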
On the technique in general: In qHTS, concentration-response curves come from the screen itself.

Assay [2] is described as follows: qHTS assay to identify small molecule antagonists of the sonic hedgehog signaling (Shh) pathway - cell viability counter screen (AID 1259367). Note: nearly all actives have a fitted effect of over 55% in size. In short, it runs like this:
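After a 4 hr settling period, 3T3 Gli1-Luc cells were treated with DMSO-dissolved chemicals and conditioned medium, kept 24 hr at 37C in 5% CO2, and assayed for viability by CellTiter-Fluor fluorescence following 1 hr reagent incubation.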

Assay [3] can be described thus: qHTS assay to identify small molecule agonists of the sonic hedgehog signaling (Shh) pathway (AID 1259368; calls by dose curve;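 note: NIH/3T3-derived 3T3Gli1-Luc cells carrying a stable Gli1-driven firefly luciferase reporter; series mostly up to about 92 µM; nearly all actives have a fitted effect of over 15% in size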). The essentials:
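Luminescent signal was taken as a measure of Gli1-controlled luciferase expression in stably transfected NIH/3T3-derived cells that had been treated for 24 hr with compounds delivered in DMSO.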

Assay [4] is described as follows: qHTS assay to identify small molecule antagonists of the sonic hedgehog signaling (Shh) pathway (AID 1259369; calls by dose curve; note: nearly all actives have a fitted effect of over 45% in size). In short, it runs like this: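 Screening used 3T3Gli1-Luc cells at 2,000 per well, compounds delivered in DMSO, and conditioned medium as agonist stimulus; plates incubated 24hr at 37 C and 5% CO2 before a 30min luciferase step.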
For assay [5], the target named is Estrogen receptor beta (Homo sapiens) (UniProt Q92731). Nature of the assay: qHTS assay to identify small molecule antagonists of the estrogen receptor beta (ER-beta) signaling pathway (AID 1259378; active = well fitted inhibition curve with a large enough effect in the signal ratio in the repeat runs, not every such curve was filed as active; the % refers to the signal ratio). In short, it runs like this: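 ER-beta-UAS-bla HEK293T (GripTite) cells in 2% charcoal-stripped FBS medium were preincubated 6 hr at 37C, dosed with compound, then stimulated with 1 nM E2 (final) for 16 hr; beta-lactamase reporter read by B/G FRET fluorescence after 2 hr substrate loading.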

Assay [6] in a line: qHTS assay to identify small molecule agonists of the androgen receptor (AR) signaling pathway in the presence of an antagonist - cell viability counter screen (AID 1259379).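 Note: MDA-kb2 human breast cancer cells carrying an MMTV luciferase reporter; series mostly up to about 92 µM; nearly all actives have a fitted effect of over 25% in size.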 The essentials:
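In MDA-kb2 cells (human breast carcinoma, MMTV-luciferase), compounds at 15 concentrations plus 3.0uM nilutamide; 16 hr, 37C, 0% CO2; CellTiter-Fluor fluorescence read for viability.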

Assay [7] can be described thus: qHTS assay to identify small molecule agonists of the estrogen receptor beta (ER-beta) signaling pathway - cell viability counter screen (AID 1259380). Note: nearly all actives have a fitted effect of over 30% in size. The essentials: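 Viability of ER-beta-UAS-bla HEK293T cells was determined by CellTiter-Glo luminescence following 16 hr treatment with test compounds at 37C.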
A short description of assay [8]: qHTS assay to identify small molecule antagonists of the estrogen receptor beta (ER-beta) signaling pathway - cell viability counter screen (AID 1259382). Note: series mostly up to about 92 µM; nearly all actives have a fitted effect of over 55% in size. The essentials: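 Tox21 10K library tested in qHTS format on ER-beta-bla HEK293T cells stimulated with 1nM E2; 16 hr treatment at 37C. Same-well CellTiter-Glo luminescence served as the cell viability measure.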

The target in assay [9] is Thyrotropin receptor (Homo sapiens) (UniProt P16473). The experiment in a line: qHTS assay to identify small molecule antagonists of the thyroid stimulating hormone receptor (TSHR) signaling pathway (AID 1259385; calls by dose curve; note: nearly all actives have a fitted effect of over 20% in size). In short, it runs like this: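 TSHR-HEK293 cells were plated and held 18 h at 37C/5% CO2, then given compound plus Ro20-1724 and stimulated with TSH at 1.5 ng/mL final. After 30 min at room temperature, cAMP was detected with cAMP-d2/anti-cAMP-cryptate (1 h) by fluorescence.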

Assay [10] is described as follows: qHTS assay to identify small molecule agonists of the estrogen receptor alpha (ER-alpha) signaling pathway in the presence of an antagonist - cell viability counter screen (AID 1259386).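 Note: series mostly up to about 92 µM; cells exposed to compounds for 22 h at 37 °C before the viability read; nearly all actives have a fitted effect of over 30% in size.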 In short, it runs like this: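 Fluorescent CellTiter-Fluor viability signal from VM7Luc4E2 cells, with the reagent added during the final hour of a 22hr compound exposure at 37C in the presence of 10.0nM ICI-182,780.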

Assay [11] deals with Progesterone receptor (Homo sapiens) (UniProt P06401). Nature of the assay: qHTS assay to identify small molecule agonists of the progesterone receptor (PR) signaling pathway (AID 1346784; calls by dose curve; note: nearly all actives have a fitted effect of over 30% in size; note: potency is the fitted concentration of half-maximal effect). The essentials: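 Reporter assay, GripTite PR-UAS-bla HEK 293T cells: 16 hr exposure to DMSO-dissolved compounds at 37C, 5% CO2, in steroid-depleted (2% charcoal-stripped FBS) medium; beta-lactamase measured by FRET fluorescence.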

The target is the same in assay [12]. Nature of the assay: qHTS assay to identify small molecule antagonists of the progesterone receptor (PR) signaling pathway (AID 1346795; active = well fitted inhibition curve with a large enough effect in the signal ratio in the repeat runs, not every such curve was filed as active; the % refers to the signal ratio). In short, it runs like this: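 Stimulus R5020 at 1 nM final; cells HEK293T PR-UAS-bla; medium with 2% charcoal-stripped FBS; compound exposure 16 hr at 37C, 5% CO2; detection by FRET beta-lactamase substrate, 2 hr, room temperature.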

Assay [13] is described as follows: qHTS assay to identify small molecule antagonists of the progesterone receptor (PR) signaling pathway - cell viability counter screen (AID 1346798). Note: series mostly up to about 92 µM; nearly all actives have a fitted effect of over 50% in size. In short, it runs like this: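 In the same plates used for the beta-lactamase readout, cell viability of compound- and R5020-treated PR-UAS-bla HEK293T cells (16 hr, 37C) was assessed by CellTiter-Glo luminescence.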

Assay [14] is described as follows: qHTS assay to identify small molecule agonists of the progesterone receptor (PR) signaling pathway - cell viability counter screen (AID 1346799; calls by dose curve; note: nearly all actives have a fitted effect of over 45% in size). In short, it runs like this:
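Multiplexed viability read: CellTiter-Glo luminescence, 30 min RT, following LiveBLAzer FRET measurement on PR-UAS-bla HEK293T cells exposed to compounds 16 hr.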

Assay [15] is described as follows: qHTS assay to identify small molecule antagonists of the TGF-beta/Smad signaling pathway - cell viability counter screen (AID 1346824). Note: nearly all actives have a fitted effect of over 50% in size. The essentials: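 SBE-bla HEK 293T cells were plated overnight at 37 C, then given compounds in DMSO plus TGF-beta1 (added as 0.25 ng/mL solution) for 5 hr. After the bla read, CellTiter-Glo was added to the same wells and luminescence read after 30 min at room temperature.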

Assay [16] is described as follows: qHTS assay to identify small molecule agonists of the TGF-beta/Smad signaling pathway - cell viability counter screen (AID 1346829). Note: top concentration of the series differs between compounds; nearly all actives have a fitted effect of over 45% in size. In short, it runs like this:
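Same-well cytotoxicity: CellTiter-Glo added after the 2 hr room-temperature beta-lactamase substrate step, luminescence measured 30 min later; cells had 5 hr of compound at 37 C.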

Assay [17] deals with Estrogen receptor beta (Homo sapiens) (UniProt Q92731). The experiment in a line: qHTS assay to identify small molecule agonists of the estrogen receptor beta (ER-beta) signaling pathway (AID 1259377; active = well fitted activation curve with a large enough effect in the signal ratio in the repeat runs, not every such curve was filed as active; the % refers to the signal ratio). The essentials: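 Reporter cells (HEK293T, ER-beta-UAS-bla) receive compounds or DMSO after a 6 hr pre-incubation. They then incubate 16 hr at 37C/5% CO2, and fluorescence from LiveBLAzer B/G substrate is measured after 2 hours at room temperature.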

The target in assay [18] is Estrogen receptor (Homo sapiens) (UniProt P03372). The experiment in a line: qHTS assay to identify small molecule agonists of the estrogen receptor alpha (ER-alpha) signaling pathway in the presence of an antagonist (AID 1259383; calls by dose curve; note: top concentration of the series differs between compounds; nearly all actives have a fitted effect of over 15% in size). The essentials: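 In VM7Luc4E2 cells, 4,000 per well, compounds at 15 concentrations were co-incubated 22hr at 37C with 10.0nM final ICI-182,780. Luminescence from the stably transfected 4×ERE-luciferase reporter was recorded 30min after ONE-Glo addition.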

Assay [19] in a line: qHTS assay to identify small molecule agonists or antagonists of the thyroid stimulating hormone receptor (TSHR) signaling pathway - wild type cell line counter screen (AID 1259384; calls by dose curve). The essentials:
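Wild-type HEK293 cells were plated 18 h at 37 C/5% CO2, pin-dosed with compound plus Ro20-1724 medium, held 30 min at room temperature, then given cAMP-d2 and anti-cAMP-cryptate; fluorescence was read after 1 h. Fifteen concentrations, triplicate.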
% is set by controls: 0 for no effect and ±100 for the full control effect.

Progesterone receptor (Homo sapiens), sequence (P06401 whole entry, looked up): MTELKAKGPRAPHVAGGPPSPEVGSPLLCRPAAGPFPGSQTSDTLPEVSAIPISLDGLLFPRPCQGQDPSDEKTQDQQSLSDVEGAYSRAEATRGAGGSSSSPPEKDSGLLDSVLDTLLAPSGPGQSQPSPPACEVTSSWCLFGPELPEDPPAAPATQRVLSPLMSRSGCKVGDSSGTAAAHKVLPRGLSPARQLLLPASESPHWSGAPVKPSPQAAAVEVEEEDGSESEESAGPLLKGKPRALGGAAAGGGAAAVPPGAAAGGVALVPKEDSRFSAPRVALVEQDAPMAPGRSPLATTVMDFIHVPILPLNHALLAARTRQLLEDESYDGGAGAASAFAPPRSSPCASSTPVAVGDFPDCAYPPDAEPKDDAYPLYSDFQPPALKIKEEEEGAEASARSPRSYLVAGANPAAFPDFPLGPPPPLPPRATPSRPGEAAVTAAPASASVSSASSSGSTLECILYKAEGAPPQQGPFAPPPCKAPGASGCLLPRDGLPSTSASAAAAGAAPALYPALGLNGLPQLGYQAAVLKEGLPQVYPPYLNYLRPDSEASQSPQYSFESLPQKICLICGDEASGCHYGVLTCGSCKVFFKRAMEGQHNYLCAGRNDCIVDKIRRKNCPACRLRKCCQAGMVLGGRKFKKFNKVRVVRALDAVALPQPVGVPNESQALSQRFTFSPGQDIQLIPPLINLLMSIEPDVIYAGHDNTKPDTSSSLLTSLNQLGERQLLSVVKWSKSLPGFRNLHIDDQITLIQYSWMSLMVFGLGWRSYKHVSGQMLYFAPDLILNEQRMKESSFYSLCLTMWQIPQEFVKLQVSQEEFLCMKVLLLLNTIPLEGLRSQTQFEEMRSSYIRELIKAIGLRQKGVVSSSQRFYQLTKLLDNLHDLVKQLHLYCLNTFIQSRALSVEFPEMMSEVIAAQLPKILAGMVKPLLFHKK
Estrogen receptor beta (Homo sapiens), sequence (Q92731 whole entry, looked up): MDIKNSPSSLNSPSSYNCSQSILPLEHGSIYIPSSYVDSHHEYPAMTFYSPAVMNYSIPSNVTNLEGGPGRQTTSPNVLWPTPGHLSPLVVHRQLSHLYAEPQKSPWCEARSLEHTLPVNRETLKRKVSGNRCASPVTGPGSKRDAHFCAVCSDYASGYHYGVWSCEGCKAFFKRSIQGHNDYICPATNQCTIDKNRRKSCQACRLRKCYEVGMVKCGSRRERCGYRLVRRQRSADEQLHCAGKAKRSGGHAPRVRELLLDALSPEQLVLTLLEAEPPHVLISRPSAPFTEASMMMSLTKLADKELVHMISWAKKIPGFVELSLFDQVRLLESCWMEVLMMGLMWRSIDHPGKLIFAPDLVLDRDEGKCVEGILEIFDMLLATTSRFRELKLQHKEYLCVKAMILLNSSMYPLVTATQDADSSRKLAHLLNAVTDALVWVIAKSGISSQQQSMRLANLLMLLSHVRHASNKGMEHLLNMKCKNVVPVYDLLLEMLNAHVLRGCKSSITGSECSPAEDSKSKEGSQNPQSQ
Estrogen receptor (Homo sapiens), sequence (P03372 whole entry, looked up): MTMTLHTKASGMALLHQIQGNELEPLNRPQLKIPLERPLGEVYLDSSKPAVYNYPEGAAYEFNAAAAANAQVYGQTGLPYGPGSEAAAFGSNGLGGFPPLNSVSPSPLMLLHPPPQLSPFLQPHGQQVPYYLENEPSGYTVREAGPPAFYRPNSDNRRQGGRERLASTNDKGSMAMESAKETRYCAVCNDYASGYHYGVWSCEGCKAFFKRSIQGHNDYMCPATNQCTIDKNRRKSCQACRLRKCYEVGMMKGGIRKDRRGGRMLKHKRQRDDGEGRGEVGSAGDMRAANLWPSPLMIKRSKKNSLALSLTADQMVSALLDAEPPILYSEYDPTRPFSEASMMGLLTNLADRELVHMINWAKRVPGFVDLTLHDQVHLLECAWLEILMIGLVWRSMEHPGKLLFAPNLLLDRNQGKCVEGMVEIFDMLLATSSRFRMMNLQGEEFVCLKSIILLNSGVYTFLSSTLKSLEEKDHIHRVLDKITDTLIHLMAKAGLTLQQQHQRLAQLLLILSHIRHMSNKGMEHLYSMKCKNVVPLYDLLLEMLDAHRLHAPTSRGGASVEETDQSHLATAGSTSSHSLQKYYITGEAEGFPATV
Thyrotropin receptor (Homo sapiens), sequence (P16473 whole entry, looked up): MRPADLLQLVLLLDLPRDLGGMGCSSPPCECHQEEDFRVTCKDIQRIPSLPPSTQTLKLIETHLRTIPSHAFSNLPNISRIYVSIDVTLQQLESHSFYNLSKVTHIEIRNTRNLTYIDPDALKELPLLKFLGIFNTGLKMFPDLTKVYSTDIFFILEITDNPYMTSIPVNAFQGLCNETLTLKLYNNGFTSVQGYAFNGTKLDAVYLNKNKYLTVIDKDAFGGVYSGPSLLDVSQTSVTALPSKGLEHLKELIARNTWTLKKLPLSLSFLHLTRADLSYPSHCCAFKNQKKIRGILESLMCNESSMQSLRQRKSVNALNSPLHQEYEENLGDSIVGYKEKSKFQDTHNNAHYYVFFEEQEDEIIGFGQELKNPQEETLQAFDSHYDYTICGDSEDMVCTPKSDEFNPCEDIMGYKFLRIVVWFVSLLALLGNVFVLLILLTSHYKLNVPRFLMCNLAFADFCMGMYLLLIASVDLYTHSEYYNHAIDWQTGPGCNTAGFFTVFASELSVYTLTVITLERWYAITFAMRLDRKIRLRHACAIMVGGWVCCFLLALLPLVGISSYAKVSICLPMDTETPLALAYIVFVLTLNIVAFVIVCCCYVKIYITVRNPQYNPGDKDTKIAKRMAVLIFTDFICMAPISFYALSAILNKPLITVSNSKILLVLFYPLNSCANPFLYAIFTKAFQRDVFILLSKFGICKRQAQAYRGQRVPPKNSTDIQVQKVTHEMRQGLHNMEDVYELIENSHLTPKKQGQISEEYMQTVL

Regarding `CCCCCCCCS(=O)(=O)O`, the call in [1], in assay [2], in [3], in assay [5], in assay [6] and in assay [8] was inactive. The result in assay [9], in assay [10], in [13], in assay [15] and in assay [16] was inactive. The Potency result in assay [4], in [7], in [11], in assay [12] and in assay [14] was “inactive” in each case.
On to `C=CC(C)(CCC=C(C)C)OC(=O)C(C)C` (stereo not given), for which the call in [1], in assay [2], in assay [3], in assay [5], in assay [8] and in assay [9] was inactive. Further, the result in assay [10], in assay [13], in assay [15] and in [16] was inactive. In addition, the Potency entry in assay [4], in [17], in assay [18], in assay [11] and in assay [12] was “inactive” each time.
In the case of `CC(=O)Nc1ccc(OCCOCCOc2ccc(NC(C)=O)cc2)cc1`, the outcome in assay [1], in assay [2], in assay [3], in [6], in [8] and in assay [19] was inactive. Moreover, the call in [9], in assay [10], in [13], in assay [15] and in assay [16] was inactive. Besides, the Potency entry in [4], in assay [7], in [18], in [11] and in assay [12] was “inactive” each time.
As to `c1cc2ccc3ccc4ccc5cccc6c(c1)c2c3c4c56`, the viability change, negative = cytotoxic in [1] was 2.39% [at 3.27 µM]; in assay [2], -2.17% [at 3.27 µM]; in assay [15], 5.15% [at 2.72 µM]. Moreover, in assay [3], the activity change is 0.83% [at 3.27 µM]. Moreover, the activity change, negative = inhibition is 17.2% [at 3.27 µM] in assay [4], -1.71% [at 3.27 µM] in assay [9] and 17.5% [at 3.27 µM] in [12]. In addition, the activity, negative = inhibition in assay [5] is 4.07% [at 3.27 µM]. Also, the activity change, negative = cytotoxicity in assay [6] was 2.9% [at 3.27 µM]; in assay [7], 0.89% [at 3.32 µM]; in [8] it was -0.247% [at 3.27 µM]; in assay [10], 1.86% [at 3.27 µM]; in assay [13] it was 2.42% [at 3.27 µM]; in [16], 8.19% [at 2.72 µM]. Also, the cAMP activity change in assay [19] was 5.35% [at 3.27 µM]. Also, the Potency in assay [11] is 385 nM (active).
For the compound `CCOC(=O)c1ccc(N(C)C)cc1`, the outcome in assay [1], in assay [2], in assay [3], in assay [5], in assay [6] and in [10] was inactive. In addition, the result in [13], in assay [15] and in [16] was inactive. The Potency entry in assay [4], in [7], in [18], in [11], in assay [12] and in assay [14] was “inactive” throughout.
On to `CCOCCOCCOC(C)=O`, for which the outcome in assay [1], in [2], in assay [3], in assay [6], in assay [8] and in assay [19] was inactive. The call in assay [9], in assay [10], in assay [13], in assay [15] and in assay [16] was inactive. Besides, the Potency result in [4], in [17], in [7], in assay [11] and in assay [14] was “inactive” in each case.
Consider `COCc1nnc(-c2ccc[n+]([O-])c2)n1-c1c(Cl)c(Cl)cc2[nH]c(=O)c(=O)[nH]c12`, for which the result in assay [1], in [2], in assay [3], in assay [5], in [6] and in assay [8] was inactive. Further, the compound was classed as inactive in assay [19], in assay [9], in assay [10], in [15] and in assay [16]. For the same compound, the Potency entry in assay [4], in [7], in [18], in [11] and in [14] was “inactive” in each case.
